Screens from PubChem BioAssay.
In the library only some 3.9% were active in any assay of this set; here they are far more common.
MITF act: increases MITF-driven TRPM1 promoter luciferase signal; AID 588334; activation, % at 12.5 µM; actives 0.75% (n = 300,000); SK-MEL-5 TRPM1-promoter luciferase, 24 h; % of positive control, neutral wells = 0;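 active = mean activation of at least 80% with every replicate also reaching 80%; inconclusive = mean reaches 80% but some replicate falls short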
HSF-1 act: increases HSF-1 driven luciferase reporter signal | NIH3T3-HGL HSF-1 luciferase reporter, MG132, 8 h; 100% = twice DMSO control signal | activation, % at 9 µM | actives 1.7% (n = 300,000) | AID 504408;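 active = mean replicate activation of at least 50% with a set share of replicates each reaching 50%; inconclusive = only one of those two conditions met; inactive = mean below 50% and too few replicates reaching it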
Wnt act: activators of Wnt/beta-catenin signaling; actives 1.2% (n = 300,000); AID 743398; activation, % at 9.35 µM; Wnt/beta-catenin reporter cell assay, activator, plate reader; in the data active = activation above about 30%, passing the limit was not always enough; inconclusive = no clear call, values can overlap the other calls
esBAF inh: blocks esBAF chromatin remodeling in mouse ES cells; Bmi1-luciferase knock-in reporter, 24 h; 100% = twice the neutral-well signal; reporter increase, % at 12.5 µM; actives 2% (n = 350,000); AID 602393; in the data active = activation above about 40%; inconclusive = no clear call, values can overlap the other calls;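 note: a rise in the Bmi1 reporter signal indicates esBAF inhibition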
HSF1 inhib: HSF1 inhibition; NIH3T3-HGL HSE-luciferase, MG132-induced, luminescence 8 h; active compounds read low; activity change, negative = inhibition, % at 7.5 µM (by protocol); actives 0.77% (n = 300,000);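 active = more than half of replicate wells show activity change below -50%, luminescence cut by over half; inconclusive = some wells, but at most half, below -50%; inactive = no replicate well below -50%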;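 note: luciferase reports HSF-1 transcriptional activity via heat shock element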
Ring1 derepress: de-represses Ring1 in mouse ESCs, confirming esBAF inhibition. 550 tested, under 10 active. mouse ESC E14, Ring1 mRNA RT-qPCR fold change. AID 743176. fold change at 33 µM. shares compounds with esBAF inh;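 active = Ring1 gene expression raised more than 2-fold over untreated cells in both replicates at either tested dose; inconclusive = only one replicate above 2-fold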;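 note: Ring1 transcript normalised to actin housekeeping signal by TaqMan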
esBAF Fgf4 qPCR: confirmation of esBAF inhibitors: Fgf4 repression in mouse ESCs. AID 743177. mouse ESC E14, Fgf4 mRNA qPCR fold change; active compounds read low. Fgf4 expression fold change at 33 µM. shares compounds with esBAF inh. actives 4% (n = 550);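 active = Fgf4 expression under 0.8 fold of control in both repeat measurements at one or both tested doses; inconclusive = under 0.8 fold in just a single repeat measurement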;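 note: Fgf4 transcript normalised to actin in duplex TaqMan qPCR; cells exposed to compound for 24 h before lysis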
esBAF Bmi1 qPCR: esBAF inhibition confirmed by Bmi1 de-repression; fold change at 33 µM; AID 743180; 550 tested, under 10 active; shares compounds with esBAF inh; mouse ESE14 ES cells, Bmi1 mRNA qPCR fold; active compounds read high;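 active = Bmi1 expression fold change above 6 at either tested concentration, seen in replicate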;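 note: higher fold means more Bmi1 de-repression and stronger esBAF inhibition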
A549 cytotox: kills or reduces viability of A549 cells; cell viability change % (negative = cytotoxic), % at 25 µM, hits read low; 550 tested, under 10 active; A549 cytotoxicity, plate reader; shares compounds with esBAF inh; AID 743188; call rule not given here
HepG2 tox SP: HepG2 cell cytotoxicity at single point | activity change, negative = inhibition, % at 25 µM | AID 743189 | plate reader; active compounds read low | actives 4% (n = 550) | shares compounds with esBAF inh; in the data active = activity change below about -50%
HEK293 tox SP: kills or reduces viability of HEK293 cells. actives 3% (n = 550). HEK293 cytotoxicity, plate reader. activity change, negative = inhibition, % at 25 µM, hits read low. shares compounds with esBAF inh; in the data active = activity change below about -38%, passing the limit was not always enough
Large screens that a line does not name were inactive (follow-up assays come after a bar, where shown).

Cc1csc(-c2ccc3cc(Cl)cc(Cl)c3n2)n1	esBAF inh 70.9 (no result: MITF act, HSF-1 act, HSF1 inhib) | Ring1 derepress inactive | esBAF Fgf4 qPCR inactive | esBAF Bmi1 qPCR inactive | A549 cytotox inactive | HepG2 tox SP inactive | HEK293 tox SP inactive
CC(C)NC(=O)N(C)C[C@H]1Oc2ccc(NS(=O)(=O)c3ccccc3)cc2CC(=O)N([C@@H](C)CO)C[C@@H]1C	none (no result: MITF act, HSF-1 act, Wnt act, HSF1 inhib)
CCOc1ccc(NC(=O)Cc2ccccc2)c([N+](=O)[O-])c1	none (no result: Wnt act, esBAF inh)
Nc1nc(-c2cccc(F)c2)cs1	Wnt act inconclusive, esBAF inh 57 | Ring1 derepress inactive | esBAF Fgf4 qPCR inconclusive | esBAF Bmi1 qPCR inactive | A549 cytotox inactive | HepG2 tox SP inactive | HEK293 tox SP inactive
C[C@@H]1CCCCO[C@H](CN(C)C(=O)Nc2ccc(C(F)(F)F)cc2)[C@@H](C)CN([C@H](C)CO)C(=O)c2cc(NC(=O)Nc3ccccc3)ccc2O1	none (no result: MITF act, HSF-1 act, Wnt act, HSF1 inhib)
Cc1ccnc(NC(=O)c2sc3ccccc3c2Cl)c1	none (no result: Wnt act, esBAF inh)
COc1ccc(-n2nc(C(=O)NCC(=O)N3CCN(c4ccccc4)CC3)c3ccccc3c2=O)c(OC)c1	MITF act 97.5 | Ring1 derepress inactive | esBAF Fgf4 qPCR inactive | esBAF Bmi1 qPCR inactive | A549 cytotox inactive | HepG2 tox SP inactive | HEK293 tox SP inactive
O=c1[nH]c(SCCOc2ccccc2F)nc2ccccc12	none (no result: esBAF inh)
Cc1ccnc(NC(=O)c2ccc(OCc3c(C)noc3C)cc2)c1	Wnt act inconclusive, esBAF inh 70 (no result: HSF-1 act, HSF1 inhib) | Ring1 derepress inactive | esBAF Fgf4 qPCR inconclusive | esBAF Bmi1 qPCR inactive | A549 cytotox inactive | HepG2 tox SP inactive | HEK293 tox SP inactive
COC(=O)CS(=O)(=O)c1nnc([C@H](Cc2ccccc2)NC(=O)OC(C)(C)C)o1	HSF-1 act inconclusive (no result: Wnt act, esBAF inh)
N#Cc1ccc(Nc2nc(-c3ccccc3)cs2)cc1	esBAF inh 74 (no result: MITF act, HSF-1 act, HSF1 inhib) | Ring1 derepress inactive | esBAF Fgf4 qPCR inactive | esBAF Bmi1 qPCR inactive | A549 cytotox inactive | HepG2 tox SP inactive | HEK293 tox SP inactive
CO[C@H]1CN(C)C(=O)c2cc(NS(C)(=O)=O)ccc2OC[C@H](C)N(C(=O)C2CC2)C[C@H]1C	none (no result: MITF act, HSF-1 act, Wnt act, HSF1 inhib)
C[C@H](CO)N1C[C@H](C)[C@H](CN(C)Cc2ccc(-c3ccccc3)cc2)OCc2cnnn2CCCC1=O	none (no result: MITF act, HSF-1 act, Wnt act, HSF1 inhib)
COc1ccc(S(=O)(=O)Nc2ccc3c(c2)C(=O)N([C@H](C)CO)C[C@H](C)[C@H](CN(C)Cc2ccc(C(=O)O)cc2)OCCCC[C@@H](C)O3)cc1	none (no result: MITF act, HSF-1 act, Wnt act, HSF1 inhib)
Nc1cccc(N=[N+]([O-])c2cccc(N)c2)c1	esBAF inh 77 (no result: HSF-1 act, HSF1 inhib) | Ring1 derepress inactive | esBAF Fgf4 qPCR inactive | esBAF Bmi1 qPCR inactive | A549 cytotox inactive | HepG2 tox SP inactive | HEK293 tox SP inactive
C[C@@H]1CN([C@@H](C)CO)C(=O)CCCn2cc(nn2)CO[C@H]1CN(C)Cc1ccccc1C(F)(F)F	none (no result: MITF act, HSF-1 act, Wnt act, HSF1 inhib)
COc1ccc(NC(=O)N(C)C[C@@H]2OCCCC[C@H](C)Oc3ccc(NC(=O)C4CCCCC4)cc3C(=O)N([C@H](C)CO)C[C@@H]2C)cc1	none (no result: MITF act, HSF-1 act, Wnt act, HSF1 inhib)
c1ccc(-c2nnc3oc(-c4cccs4)nn23)cc1	esBAF inh 166.4 (no result: MITF act, HSF-1 act, HSF1 inhib) | Ring1 derepress inactive | esBAF Fgf4 qPCR inconclusive | esBAF Bmi1 qPCR inactive | A549 cytotox inactive | HepG2 tox SP inactive | HEK293 tox SP inactive
C(=Cc1cnnc2ccccc12)c1ccccc1	esBAF inh 137.6 (no result: HSF-1 act, HSF1 inhib) | Ring1 derepress inactive | esBAF Fgf4 qPCR inactive | esBAF Bmi1 qPCR inactive | A549 cytotox inactive | HepG2 tox SP inactive | HEK293 tox SP inactive
COc1ccc(-c2cc(C(=O)Nc3cccnc3)no2)cc1OC	MITF act 86.8, esBAF inh 65.0 | Ring1 derepress inactive | esBAF Fgf4 qPCR inconclusive | esBAF Bmi1 qPCR inactive | A549 cytotox inactive | HepG2 tox SP inactive | HEK293 tox SP inactive
Cc1nonc1CN(C)C(=O)c1cc(COc2ccc(F)cc2Cl)on1	none
Cc1ccc(Nc2nc(Cl)nc(NC(C)(C)C)n2)cc1	MITF act 99.9, esBAF inh 76.7 | Ring1 derepress inactive | esBAF Fgf4 qPCR inconclusive | esBAF Bmi1 qPCR inactive | A549 cytotox inactive | HepG2 tox SP inactive | HEK293 tox SP inactive
Cc1ccc(NC(=O)C2CCCN(c3ncccn3)C2)cc1F (configuration not stated)	MITF act 134, HSF-1 act 60, esBAF inh 73 (no result: Wnt act) | Ring1 derepress inactive | esBAF Fgf4 qPCR inconclusive | esBAF Bmi1 qPCR inactive | A549 cytotox inactive | HepG2 tox SP inactive | HEK293 tox SP inactive
ON=C(CCc1ccccc1)c1ccccc1	esBAF inh 74.0 (no result: MITF act, HSF-1 act, HSF1 inhib) | Ring1 derepress inactive | esBAF Fgf4 qPCR inactive | esBAF Bmi1 qPCR inactive | A549 cytotox inactive | HepG2 tox SP inactive | HEK293 tox SP inactive
Cc1ccc(S(=O)(=O)NCC[C@@H]2CC[C@H](NC(=O)CC3CC3)[C@@H](CO)O2)cc1	none (no result: MITF act, HSF-1 act, Wnt act, HSF1 inhib)
CC(=O)Nc1ccc(CNc2nc3cc(-c4ccc(F)cc4)sc3c(=O)n2C)cc1	esBAF inh 68 (no result: MITF act, HSF-1 act, HSF1 inhib) | Ring1 derepress inactive | esBAF Fgf4 qPCR inactive | esBAF Bmi1 qPCR inactive | A549 cytotox inactive | HepG2 tox SP inactive | HEK293 tox SP inactive
CC(NC(=O)c1cc(COc2ccc(-n3cncn3)cc2)on1)c1ccc(F)cc1 (configuration not stated)	esBAF inh 58.9 (no result: MITF act, HSF-1 act, HSF1 inhib) | Ring1 derepress inactive | esBAF Fgf4 qPCR inconclusive | esBAF Bmi1 qPCR inactive | A549 cytotox inactive | HepG2 tox SP inactive | HEK293 tox SP inactive
COc1cc(SC)ccc1C(=O)OCC(=O)NCCNC(=O)COC(=O)c1ccc(SC)cc1OC	none
O=C(O)CSCC(=O)Nc1ccc(-c2nc3ccccc3s2)cc1	none (no result: MITF act, esBAF inh)
O=C(c1ccccc1)c1ccc2ccccc2c1	esBAF inh 74.7 (no result: HSF-1 act, HSF1 inhib) | Ring1 derepress inactive | esBAF Fgf4 qPCR inactive | esBAF Bmi1 qPCR inactive | A549 cytotox inactive | HepG2 tox SP inactive | HEK293 tox SP inactive
CC(C)Cc1cc(C(=O)Nc2ccc(Br)cc2)no1	MITF act 111.3, Wnt act 36.7, esBAF inh 69.3 | Ring1 derepress inactive | esBAF Fgf4 qPCR inactive | esBAF Bmi1 qPCR inactive | A549 cytotox inactive | HepG2 tox SP inactive | HEK293 tox SP inactive
CO[C@@H]1CN(C)C(=O)c2ccc(NC(=O)Nc3ccccc3)cc2OC[C@H](C)N(C(=O)CN(C)C)C[C@@H]1C	none (no result: MITF act, HSF-1 act, Wnt act, HSF1 inhib)
